TbREL1 primary: TbREL1 inhibition, primary screen. TbREL1 RNA ligation, FRET fluorescence. inhibition, % at 9.66 µM. 89,000 compounds, 0.49% hits. AID 1117264;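 active means inhibition above the mean inhibition across all screened compounds plus 3 SD, cut at about 11% in these data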;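 further: 0% = plate median of test wells and 100% = NSC42067 control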
Target sequence (P86926 whole entry, looked up): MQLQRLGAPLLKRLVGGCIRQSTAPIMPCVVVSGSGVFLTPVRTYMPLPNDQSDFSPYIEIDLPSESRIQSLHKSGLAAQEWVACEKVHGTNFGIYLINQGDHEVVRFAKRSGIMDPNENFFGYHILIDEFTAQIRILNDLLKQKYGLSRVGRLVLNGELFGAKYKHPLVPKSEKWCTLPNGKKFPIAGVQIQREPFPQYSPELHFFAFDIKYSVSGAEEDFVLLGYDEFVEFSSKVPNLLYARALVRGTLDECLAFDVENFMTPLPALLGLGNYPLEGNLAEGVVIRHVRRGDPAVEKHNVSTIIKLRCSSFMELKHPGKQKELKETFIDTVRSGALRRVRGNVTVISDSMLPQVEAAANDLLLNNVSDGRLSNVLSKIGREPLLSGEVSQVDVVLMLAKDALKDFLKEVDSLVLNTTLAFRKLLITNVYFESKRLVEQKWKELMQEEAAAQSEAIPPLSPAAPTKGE
TbREL1 conf: TbREL1 inhibition, confirmation; shares compounds with TbREL1 primary; TbREL1 RNA ligation, FRET fluorescence; inhibition, % at 9.66 µM; 390 compounds, 37% hits; AID 1117282;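 active means mean inhibition across replicates above a set limit taken from the earlier primary screen, cut at about 11% in these data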;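 further: 0% = REL1 with substrate and DMSO and 100% = REL1 plus control inhibitor NSC42067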
The depositor's hits bear a star; ! = not confirmed by another sample. The entries come from a sample that favours hits as a whole.

SMILES	TbREL1 primary	others
COc1ccc(-n2c(SCC(=O)Nc3ccc(S(=O)(=O)Nc4cc(C)nc(C)n4)cc3)nnc2-c2ccco2)cc1	4
O=C(O)c1ccc2c(c1)C1C=CCC1C(c1ccncc1)N2 (stereo not given)	2
CC(C)Nc1nc(NCCOc2ccccc2Cl)c2sc(-c3ccccc3)cc2n1	13*	TbREL1 conf=16*
COc1ccc(-c2cc(-c3nnc(SCC(=O)Nc4ccc(OCc5ccccc5)cc4)n3N)[nH]n2)cc1	0
CCOC(=O)c1ccc(CC(=O)c2ccc(O)c(O)c2O)o1	35*	TbREL1 conf=84*
CC(C)c1ccc(CNCc2ccccc2)cc1	2
O=C(CCN1CCCCCC1)Nc1cccc(Cl)c1	2
Cc1ccc(-n2c(SCc3cccc(F)c3)nnc2-c2cccc(C)c2)cc1	6
C[C@H]1CNCCN1c1ccc(N2CCS(=O)(=O)CC2)c(C#N)c1	2
COC(=O)c1ccc(C=NNC(=O)c2cc(-c3ccc(C)c(C)c3)n[nH]2)cc1	2
O=C(Nc1nc2c(s1)CCc1ccccc1-2)c1ccco1	0
COc1ccc(C(C(=O)N(C)C2CCCC2)N(Cc2ccc(F)cc2)C(=O)c2ncn[nH]2)cc1OC (stereo not given)	-2
Cc1ccc(C(=O)N[C@@H](C)CN2C3=NC[C@H](C(C)C)N3C[C@H]2Cc2ccc(O)cc2)cc1Br	8
COCCN(C(=O)COC(=O)c1cnc(C)cn1)c1c(N)n(Cc2ccccc2)c(=O)[nH]c1=O	1
Cc1ccsc1-c1nc(C(N)=O)c2[nH]c(=O)n(-c3ccc(Cl)cc3)c2n1	27*	TbREL1 conf=0
Cc1nn(-c2ccccc2)c2sc(C(=O)NCc3ccc4c(c3)OCO4)cc12	2
CCn1c(SCC(=O)Nc2ccc(S(=O)(=O)Nc3cc(C)nc(C)n3)cc2)nc2sc(C)c(C)c2c1=O	-6
COc1ccc(-c2c(O)c(C#N)c(-c3ccccc3)n(-c3ccc(OC)cc3)c2=O)cc1	-4
CC(=O)Nc1sc2c(c1-c1nc3ccccc3s1)CCN(C(C)C)CC2	-1
Cc1ccc(-c2cc(-c3nnc(SCC(=O)N4c5ccccc5Sc5ccccc54)n3N)[nH]n2)cc1	2
CCN(C(=O)COC(=O)c1cc(OC)c(OC)cc1[N+](=O)[O-])C1CCS(=O)(=O)C1 (stereo not given)	0
C[C@H]1CCCN1c1ccc2c(c1)OCCCN(C1CC1)S2(=O)=O	3
COc1ccccc1NC(=O)c1cccs1	2
CCOc1ccccc1OCC(=O)Nc1ccc(Cl)cc1Cl	-1
CCOC(=O)C1CCN(C(=O)C(C)(C)NC(=O)Nc2ccc(C(F)(F)F)cc2Cl)CC1	-3
SMILES	TbREL1 primary	others
O=C(Nc1ccc2c(c1)OCO2)NC1CCN(S(=O)(=O)c2ccc(F)cc2)CC1	1
Cc1cc(C)n2c(SCCN3C(=O)c4ccccc4C3=O)nnc2n1	0
Oc1ccccc1/C=N/Nc1cc(N2CCCC2)nc(N2CCCC2)n1	19*	TbREL1 conf=38*
COC(=O)C1=C(C)N(Cc2ccccc2)C(=S)NC1c1cccc(Br)c1 (stereo not given)	-5
COC(=O)C1=C(C)N(C)C(=NCc2ccccc2C(F)(F)F)NC1c1ccc(C(F)(F)F)cc1 (stereo not given)	12*	TbREL1 conf=10
COc1ccc(Nc2nc(NCc3ccco3)nc(N)c2[N+](=O)[O-])cc1	0
CC1(C)CC(NC(=O)c2ccc(-c3ccc([N+](=O)[O-])cc3)o2)CC(C)(C)N1	12*	TbREL1 conf=4
CCOC(=O)[C@]12CCCC3=C1N(CCC3)C(=O)[C@@H](CC(=O)NCc1cccc(C(F)(F)F)c1)C2	2
COc1ccc(N)cc1CN1CCN(c2ncc(Cc3ccccc3)cn2)CC1	1
N#Cc1ccc(Cn2ccc3ccc(-c4ccc5ccn(Cc6ccccc6)c5c4)cc32)cc1	5
CCCCNC(=O)C1CCCN1C(=O)Nc1cccc(C)c1 (stereo not given)	5
COC(=O)[C@]12CCCCC=C1N(Cc1ccc(OC)cc1)C(=O)[C@@H]2CC(=O)N1CCN(C(=O)C2CC2)CC1	-7
O=C(/C=C/c1ccc(Cl)cc1)NCCc1ccccc1	0
COc1ccc(-n2c(-c3ccccc3)nnc2-c2ccc(Cl)cc2)cc1	-4
CCC(C)NC(=O)CC(C)C (stereo not given)	12*	TbREL1 conf=6
COC(=O)C1=C(C)N(Cc2ccccc2C(F)(F)F)C(=NCc2ccc3c(c2)OCO3)NC1c1ccc(Cl)cc1 (stereo not given)	11
CC(=O)c1cc(-c2ccc(Cl)c(Cl)c2)c(=O)n2c1CCC2	4
COC(=O)C1=C(C)N(C)C(=NCc2ccccc2C(F)(F)F)NC1c1cccc(F)c1 (stereo not given)	13*	TbREL1 conf=18*
C[c-]1[c-](C)[c-](C)[c-](C)[c-]1C.[Fe].c1cc2nccc(N3CCCC3)[c-]2c1 (stereo not given)	14*	TbREL1 conf=16*!
CCC(=O)Nc1cc(C)c(NC(=O)C23CC4CC(CC(C4)C2)C3)cn1	-3
Cc1cccc(C(=O)Oc2ccc(/C=N/NC(=O)c3ccc(O)cc3)cc2)c1	-4
CC(C)C[C@H]1CNC(=S)N1CC1CCCN1C[C@H](CC(C)C)N1C[C@H](Cc2ccccc2)N(CC2CCCCCC2)C1=S (stereo not given in full)	-4
COc1ccc(CNC(=O)CN(C)Cc2ccc(SC)cc2)cc1	-1
CC(NCC(=O)Nc1ccccc1C(=O)NC1CC1)c1ccc(S(N)(=O)=O)cc1 (stereo not given)	17*	TbREL1 conf=6
CCn1c2ccccc2c2cc(NC(=O)COC(=O)c3cc(Cl)cc(Cl)c3)ccc21	-1
SMILES	TbREL1 primary	others
CC(=O)N1CCc2cc(Br)c(S(=O)(=O)NCc3ccc(Cl)cc3)cc21	-1
COCCN(CCOC)C(=O)[C@@H](Cc1ccccc1)NC(=O)[C@H]1O[C@@H](n2ccc(N)nc2=O)[C@H](O)[C@@H]1O	-1
CCC(C)N(C(=O)CSc1nnc(-c2cccnc2)n1C1CCCCC1)C(C)CC (stereo not given)	-3
Cc1cc(C)n(CC(=O)N/N=C/c2ccc([N+](=O)[O-])s2)n1	2
Clc1nssc1=Nc1ccc(Br)cc1	-1
CC(=O)/C(N=Nc1ccc(C(=O)O)cc1[N+](=O)[O-])=C(\C)O	12*	TbREL1 conf=8
CC(=O)Nc1cc2c3ccccc3ccc2c2ccccc12	32*	TbREL1 conf=5
c1ccc([C@H]2CNCCN2CCc2cccc3ccccc23)cc1	4
CCOc1cc(NC(=O)C2CCCO2)c(OCC)cc1NC(=O)C1CC1 (stereo not given)	0
COc1cccc(CC(=O)N(Cc2ccccc2)c2ccccc2C(=O)Nc2cc(OC)ccc2OC)c1	7
O=C(NCCCO)c1ccc2nc(-c3ccco3)c(-c3ccco3)nc2c1	11*	TbREL1 conf=19*
Cn1c(SCC(=O)c2ccc(-c3ccccc3)cc2)nnc1-c1ccco1	3
Clc1nssc1=Nc1nncs1	18*	TbREL1 conf=19*
Nc1c(C(=O)N/N=C/c2cccnc2)oc2nc(-c3ccco3)cc(-c3ccco3)c12	16*	TbREL1 conf=4
CCOc1ccc(C(=O)Cc2ccc3oc(C(=O)O)cc3c2)c(O)c1	-2

Bioassay records (PubChem)
